Test results published in PubChem BioAssay AID1159580 (chemical genetic matrix, 2015).
Out of some 5,500 compounds screened, about 2,000 (36%) were called active. Inconclusive results (about 18%) are left out. No stated cut-off is given here; in the data, active means normalized growth mostly below about 0.91 (no sharp cut-off); inconclusive means no clear call, values can overlap the other calls; inactive means mostly above about 0.92. Some of the results follow.

Experiment: chemical genetic growth profiling, strain panel (AID 1159580);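 further: tested at 20 µM; growth read once vehicle control cultures reached saturation at 30 °C; 1 = growth at the plate median or of vehicle wells; lower values mean less growth of the strain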
Details: S. cerevisiae deletion strains, growth OD

Measured: normalized growth

CNc1ncnc2c1ncn2[C@H]1C[C@H](OP(=O)(O)O)[C@@H](COP(=O)(O)O)O1
inactive: locus YAL040C, strain CLN3, active compounds read low 0.995 | locus YCL061C, strain MRC1 (second series), active compounds read low 1.01 | locus YDR363W, strain ESC2, active compounds read low 1 | locus YER002W, strain NOP16, active compounds read low 0.983 | locus YGR229C, strain SMI1, active compounds read low 1.02 | locus YJR075W, strain HOC1, active compounds read low 1.01 | locus YNL175C, strain NOP13, active compounds read low 0.996 | locus YNL197C, strain WHI3, active compounds read low 1 | locus YNL224C, strain SQS1, active compounds read low 1 | locus YNL322C, strain KRE1, active compounds read low 1.01 | locus YOR083W, strain WHI5 (second series), active compounds read low 1.01 | locus YPL055C, strain LGE1, active compounds read low 1.01 | locus YPL241C, strain CIN2, active compounds read low 1
